{"source": "PubChem BioAssay AID2284385", "about": "(EPA ToxCast)", "note": "Calls of active or inactive are those of the source. How the source made its calls: active means hit-call score of the fitted dose curve at least 0.9, where 1 is the maximum; inactive means score below 0.9."}
{"target": "human Peroxisome proliferator-activated Receptor alpha (PPARa), PPARA (gene 5465) (UniProt Q07869)", "sequence (Q07869 whole entry, looked up)": "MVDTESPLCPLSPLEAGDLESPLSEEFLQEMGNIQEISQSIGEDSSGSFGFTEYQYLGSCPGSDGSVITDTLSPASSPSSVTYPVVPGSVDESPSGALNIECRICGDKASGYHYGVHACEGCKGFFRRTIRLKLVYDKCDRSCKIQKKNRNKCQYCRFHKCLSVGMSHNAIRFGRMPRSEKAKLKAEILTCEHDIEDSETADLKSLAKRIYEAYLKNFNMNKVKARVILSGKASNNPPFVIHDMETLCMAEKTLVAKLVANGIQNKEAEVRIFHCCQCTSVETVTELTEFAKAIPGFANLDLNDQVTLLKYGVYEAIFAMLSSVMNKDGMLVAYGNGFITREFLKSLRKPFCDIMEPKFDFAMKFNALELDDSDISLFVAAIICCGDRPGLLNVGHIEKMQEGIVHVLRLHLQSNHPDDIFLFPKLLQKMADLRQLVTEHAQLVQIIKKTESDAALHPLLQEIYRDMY", "experiment": "ERF_TW_NR_COA_hPPARA: Eurofins (ERF) Nuclear Receptor (NR) Functional Coactivator Assay for human Peroxisome proliferator-activated Receptor alpha (PPARa) Agonism & Antagonism, conducted at Taiwan lab site", "experimental": "ERF_TW_NR_COA_hPPARA is a biochemical, single-readout assay that uses extracted gene-proteins in a cell-free assay. Measurements were taken 3 hours after chemical dosing in a 96-well plate. See PPARalpha Human NHR Functional Agonist Coactivator Assay, Panlabs.ERF_TW_NR_COA_hPPARA is an assay component calculated from the ERF_TW_NR_COA_hPPARA assay. It is designed to measure FRET using a type of binding reporter as detected by fluorescence intensity of GW7647 with fluorimetry technology.Data from the assay component ERF_TW_NR_COA_hPPARA was analyzed at the assay endpoint, ERF_TW_NR_COA_hPPARA, in the positive analysis fitting direction relative to DMSO as the negative control and baseline of activity. Using a type of binding reporter, gain-of-signal activity can be used to understand changes in binding as they relate to gene PPARA. To generalize the intended target to other relatable targets, this assay endpoint is annotated to the nuclear receptor intended target family, where the subfamily is non-steroidal.\nHuman recombinant peroxisome proliferators-activated receptor alpha (PPARA, PPARa, PPAR-alpha) hPPAR, NR1C1) receptors expressed in insect are used. Test compound and/or vehicle is incubated with the 2.5 nM receptors and binding buffer in modified kit buffer pH 7.4 for 3 hours at RT. Determination of the amount of complex formed is read microplate reader (excitation:337 nm, emission: 520/490 nm). Test compound-induced increase fluorescence by 50 percent or more (>/=50%) relative to the 1 uM GW7647 response indicates possible PPARa receptor agonist activity. Test compound-induced inhibition of 20 nM GW7647-induced fluorescence response by 50 percent or more (>/=50%) indicates receptor antagonist activity."}
{"smiles": "CC(C)(Oc1ccc(C(=O)c2ccc(Cl)cc2)cc1)C(=O)O", "AC50": "15.7 µM (active)"}
{"smiles": "O=C(O)CCC(F)(F)C(F)(F)C(F)(F)F", "outcome": "inactive"}
{"smiles": "O=C(O)C(F)(F)C(F)(F)C(F)(F)C(F)(F)C(F)(F)C(F)(F)C(F)(F)C(F)(F)Cl", "outcome": "inactive"}
{"smiles": "O=C(O)C(F)(F)C(F)(F)C(F)(F)C(F)(F)C(F)(F)C(F)(F)C(F)F", "AC50": "31.1 µM (active)"}
{"smiles": "CN(CCOc1ccc(CC2SC(=O)NC2=O)cc1)c1ccccn1", "note": "(configuration not stated)", "outcome": "inactive"}
{"smiles": "O=C(CC(=O)C(F)(F)C(F)(F)C(F)(F)F)c1cccs1", "outcome": "inactive"}
{"smiles": "O=C(Cl)C(F)(F)C(F)(F)C(F)(F)C(F)(F)C(F)(F)C(F)(F)F", "AC50": "31.6 µM (active)"}
